{
  "source": "PubChem BioAssay AID1159580",
  "about": "(chemical genetic matrix, 2015)",
  "test": "chemical genetic growth profiling, strain panel (AID 1159580);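 note: tested at 20 µM; growth read once vehicle control cultures reached saturation at 30 °C; 1 = growth at the plate median or of vehicle wells; lower values mean less growth of the strain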",
  "conditions": "S. cerevisiae deletion strains, growth OD",
  "note": "Screen size: about 5,500 compounds; about 2,000 (36%) were called active. Inconclusive results (about 18%) are left out. The list shows a part of the results. A number with no mark means an inactive call. Cut-off read from the data, not from the text of the source: active = normalized growth mostly below about 0.91 (no sharp cut-off); inconclusive = no clear call, values can overlap the other calls; inactive = mostly above about 0.92.",
  "data": [
    {"smiles": "COc1cc(O)c(C(=O)/C=C/c2ccc(OC)c(O)c2)c(OC)c1", "values": [
      {"measurement": "normalized growth", "setting": "locus YAL021C, strain ccr4, hits give low values", "value": 0.994},
      {"measurement": "normalized growth", "setting": "locus YAL026C, strain drs2, hits give low values", "value": "0.906 (active)"},
      {"measurement": "normalized growth", "setting": "locus YAL030W, strain snc1, hits give low values", "value": 0.961},
      {"measurement": "normalized growth", "setting": "locus YBL061C, strain skt5, hits give low values", "value": 0.939},
      {"measurement": "normalized growth", "setting": "locus YBR009C, strain hhf1, hits give low values", "value": "0.846 (active)"},
      {"measurement": "normalized growth", "setting": "locus YBR023C, strain chs3, hits give low values", "value": "0.912 (active)"},
      {"measurement": "normalized growth", "setting": "locus YBR171W, strain sec66, hits give low values", "value": 0.993},
      {"measurement": "normalized growth", "setting": "locus YBR231C, strain swc5, hits give low values", "value": 0.925},
      {"measurement": "normalized growth", "setting": "locus YBR279W, strain paf1, hits give low values", "value": 0.965},
      {"measurement": "normalized growth", "setting": "locus YCL011C, strain gbp2, hits give low values", "value": 0.91},
      {"measurement": "normalized growth", "setting": "locus YCL016C, strain dcc1, hits give low values", "value": 0.971},
      {"measurement": "normalized growth", "setting": "locus YCL061C, strain MRC1, hits give low values", "value": 0.954},
      {"measurement": "normalized growth", "setting": "locus YCL069W, strain vba3, hits give low values", "value": 0.946},
      {"measurement": "normalized growth", "setting": "locus YCR088W, strain abp1, hits give low values", "value": 0.995},
      {"measurement": "normalized growth", "setting": "locus YDL005C, strain med2, hits give low values", "value": 1.01},
      {"measurement": "normalized growth", "setting": "locus YDL040C, strain nat1, hits give low values", "value": 1.01},
      {"measurement": "normalized growth", "setting": "locus YDR001C, strain nth1, hits give low values", "value": 0.992},
      {"measurement": "normalized growth", "setting": "locus YDR069C, strain doa4, hits give low values", "value": 1.06},
      {"measurement": "normalized growth", "setting": "locus YDR137W, strain rgp1, hits give low values", "value": 0.912},
      {"measurement": "normalized growth", "setting": "locus YDR159W, strain sac3, hits give low values", "value": 0.929},
      {"measurement": "normalized growth", "setting": "locus YDR195W, strain ref2", "value": "1.17 [resistant] (active)"},
      {"measurement": "normalized growth", "setting": "locus YDR297W, strain sur2, hits give low values", "value": 1.01},
      {"measurement": "normalized growth", "setting": "locus YDR334W, strain swr1, hits give low values", "value": 0.983},
      {"measurement": "normalized growth", "setting": "locus YDR335W, strain msn5, hits give low values", "value": 0.935},
      {"measurement": "normalized growth", "setting": "locus YDR392W, strain spt3, hits give low values", "value": "0.413 (active)"},
      {"measurement": "normalized growth", "setting": "locus YEL003W, strain gim4, hits give low values", "value": 0.927},
      {"measurement": "normalized growth", "setting": "locus YEL037C, strain rad23, hits give low values", "value": 0.988},
      {"measurement": "normalized growth", "setting": "locus YEL061C, strain CIN8 (second series), hits give low values", "value": 0.918},
      {"measurement": "normalized growth", "setting": "locus YER015W, strain faa2, hits give low values", "value": 0.956},
      {"measurement": "normalized growth", "setting": "locus YER016W, strain bim1, hits give low values", "value": 1.02},
      {"measurement": "normalized growth", "setting": "locus YER111C, strain swi4, hits give low values", "value": 0.98},
      {"measurement": "normalized growth", "setting": "locus YER155C, strain BEM2 (second series), hits give low values", "value": "0.765 (active)"},
      {"measurement": "normalized growth", "setting": "locus YFR010W, strain ubp6, hits give low values", "value": 0.959},
      {"measurement": "normalized growth", "setting": "locus YGL167C, strain pmr1, hits give low values", "value": 1.02},
      {"measurement": "normalized growth", "setting": "locus YGL173C, strain kem1, hits give low values", "value": 0.939},
      {"measurement": "normalized growth", "setting": "locus YGL227W, strain vid30, hits give low values", "value": 0.96},
      {"measurement": "normalized growth", "setting": "locus YGL240W, strain doc1, hits give low values", "value": 0.946},
      {"measurement": "normalized growth", "setting": "locus YGL253W, strain hxk2, hits give low values", "value": "0.806 (active)"},
      {"measurement": "normalized growth", "setting": "locus YHR013C, strain ard1, hits give low values", "value": 1.02},
      {"measurement": "normalized growth", "setting": "locus YHR027C, strain rpn1, hits give low values", "value": 0.987},
      {"measurement": "normalized growth", "setting": "locus YHR030C, strain SLT2, hits give low values", "value": 0.922},
      {"measurement": "normalized growth", "setting": "locus YHR079C, strain IRE1, hits give low values", "value": 0.943},
      {"measurement": "normalized growth", "setting": "locus YHR142W, strain chs7, hits give low values", "value": "0.712 (active)"},
      {"measurement": "normalized growth", "setting": "locus YJL092W, strain hpr5, hits give low values", "value": 0.957},
      {"measurement": "normalized growth", "setting": "locus YJL095W, strain BCK1 (second series), hits give low values", "value": "0.86 (active)"},
      {"measurement": "normalized growth", "setting": "locus YJL095W, strain BCK1, hits give low values", "value": 0.941},
      {"measurement": "normalized growth", "setting": "locus YJL115W, strain asf1, hits give low values", "value": 1},
      {"measurement": "normalized growth", "setting": "locus YJL129C, strain trk1, hits give low values", "value": "0.852 (active)"},
      {"measurement": "normalized growth", "setting": "locus YJL154C, strain vps35, hits give low values", "value": 1.02},
      {"measurement": "normalized growth", "setting": "locus YJL164C, strain tpk1, hits give low values", "value": "0.842 (active)"},
      {"measurement": "normalized growth", "setting": "locus YJL166W, strain qcr8, hits give low values", "value": "0.799 (active)"},
      {"measurement": "normalized growth", "setting": "locus YJL187C, strain SWE1, hits give low values", "value": "0.914 (active)"},
      {"measurement": "normalized growth", "setting": "locus YJR066W, strain TOR1, hits give low values", "value": 0.897},
      {"measurement": "normalized growth", "setting": "locus YKL160W, strain elf1, hits give low values", "value": "0.893 (active)"},
      {"measurement": "normalized growth", "setting": "locus YKR026C, strain gcn3, hits give low values", "value": 0.992},
      {"measurement": "normalized growth", "setting": "locus YKR091W, strain srl3, hits give low values", "value": 1.01},
      {"measurement": "normalized growth", "setting": "locus YLL001W, strain dnm1, hits give low values", "value": "0.891 (active)"},
      {"measurement": "normalized growth", "setting": "locus YLL026W, hits give low values", "value": "0.857 (active)"},
      {"measurement": "normalized growth", "setting": "locus YLL041C, strain sdh2, hits give low values", "value": 1.01},
      {"measurement": "normalized growth", "setting": "locus YLR027C, strain aat2, hits give low values", "value": "0.841 (active)"},
      {"measurement": "normalized growth", "setting": "locus YLR113W, strain HOG1, hits give low values", "value": 0.982},
      {"measurement": "normalized growth", "setting": "locus YLR221C, strain rsa3, hits give low values", "value": "0.79 (active)"},
      {"measurement": "normalized growth", "setting": "locus YLR258W, strain gsy2, hits give low values", "value": "0.903 (active)"},
      {"measurement": "normalized growth", "setting": "locus YLR262C, strain YPT6 (second series), hits give low values", "value": "0.752 (active)"},
      {"measurement": "normalized growth", "setting": "locus YLR320W, strain mms22, hits give low values", "value": "0.793 (active)"},
      {"measurement": "normalized growth", "setting": "locus YLR342W, strain FKS1, hits give low values", "value": 1},
      {"measurement": "normalized growth", "setting": "locus YLR357W, strain rsc2, hits give low values", "value": 0.933},
      {"measurement": "normalized growth", "setting": "locus YLR370C, strain arc18, hits give low values", "value": 0.944},
      {"measurement": "normalized growth", "setting": "locus YLR384C, strain iki3, hits give low values", "value": 1.03},
      {"measurement": "normalized growth", "setting": "locus YML120C, strain ndi1, hits give low values", "value": "0.828 (active)"},
      {"measurement": "normalized growth", "setting": "locus YMR058W, strain fet3, hits give low values", "value": "0.847 (active)"},
      {"measurement": "normalized growth", "setting": "locus YMR125W, strain sto1, hits give low values", "value": 0.9},
      {"measurement": "normalized growth", "setting": "locus YMR129W, hits give low values", "value": 0.992},
      {"measurement": "normalized growth", "setting": "locus YMR205C, strain PFK2, hits give low values", "value": "0.845 (active)"},
      {"measurement": "normalized growth", "setting": "locus YMR231W, strain pep5, hits give low values", "value": 0.98},
      {"measurement": "normalized growth", "setting": "locus YNL071W, strain lat1, hits give low values", "value": "0.566 (active)"},
      {"measurement": "normalized growth", "setting": "locus YNL183C, strain NPR1, hits give low values", "value": 0.958},
      {"measurement": "normalized growth", "setting": "locus YNL209W, strain ssb2, hits give low values", "value": 1.01},
      {"measurement": "normalized growth", "setting": "locus YNL248C, strain rpa49, hits give low values", "value": 0.909},
      {"measurement": "normalized growth", "setting": "locus YNL322C, strain KRE1 (second series), hits give low values", "value": 0.997},
      {"measurement": "normalized growth", "setting": "locus YNR049C, strain mso1, hits give low values", "value": 0.997},
      {"measurement": "normalized growth", "setting": "locus YOR001W, strain rrp6, hits give low values", "value": 0.905},
      {"measurement": "normalized growth", "setting": "locus YOR070C, strain gyp1, hits give low values", "value": "0.895 (active)"},
      {"measurement": "normalized growth", "setting": "locus YOR080W, strain dia2, hits give low values", "value": 1.01},
      {"measurement": "normalized growth", "setting": "locus YOR083W, strain WHI5, hits give low values", "value": "0.859 (active)"},
      {"measurement": "normalized growth", "setting": "locus YOR106W, strain vam3, hits give low values", "value": "0.822 (active)"},
      {"measurement": "normalized growth", "setting": "locus YOR231W, strain MKK1, hits give low values", "value": 0.931},
      {"measurement": "normalized growth", "setting": "locus YOR265W, strain rbl2, hits give low values", "value": 0.988},
      {"measurement": "normalized growth", "setting": "locus YOR270C, strain vph1, hits give low values", "value": 0.833},
      {"measurement": "normalized growth", "setting": "locus YOR290C, strain snf2, hits give low values", "value": "0.751 (active)"},
      {"measurement": "normalized growth", "setting": "locus YPL051W, strain arl3, hits give low values", "value": "0.856 (active)"},
      {"measurement": "normalized growth", "setting": "locus YPL078C, strain atp4, hits give low values", "value": "0.796 (active)"},
      {"measurement": "normalized growth", "setting": "locus YPL106C, strain sse1, hits give low values", "value": 0.929},
      {"measurement": "normalized growth", "setting": "locus YPL240C, strain hsp82, hits give low values", "value": 0.976},
      {"measurement": "normalized growth", "setting": "locus YPL256C, strain CLN2, hits give low values", "value": 0.942}
    ]}
  ]
}
